PubChem BioAssay (NCATS)
Results filed as inconclusive are left out. Values without a mark were called inactive. Calls of active or inactive are those of the source. Calls follow the shape of the dose curve; as a rule, active = well fitted activation curve with a large enough effect; inconclusive = small, poorly fitted or top-dose-only effect; inactive = flat fitted curve, though single readings scatter.

assay: Primary redox qHTS assay for identification of artifact compounds. (AID 1845223); conditions: Amplex Red/HRP redox cycling with DTT, fluorescence; series mostly up to 53.8 µM; redox activity (% of DA3003): at the top concentration;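 as to redox activity (% of DA3003): 0% = DMSO and 100% = reference compound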
Method in brief: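 Redox-cycling detection via DTT (250 uM final) oxidation coupled to Amplex Red (25 uM)/HRP (250 mU/mL) in HBSS. 15 min preincubation plus 30 min after DTT, room temperature. Ex/Em 525/598 nm; 4-parameter Hill fit against DMSO and 10 uM DA3003.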
Potency is read from the fitted curve at half-maximal effect.

SMILES	redox activity (% of DA3003)	Potency
COc1ccc(S(=O)(=O)Nc2c(C)cc(C)cc2C)cc1	-4.68%	–
CC1=C(C(=O)Nc2cc(Cl)ccc2Cl)C(c2ccco2)C2=C(CCCC2=O)N1 (centres undefined)	8.21%	–
CC(=O)O[C@H]1C[C@@](O)(C(C)C)[C@@H]2[C@@H](OC(=O)c3ccc(O)cc3)CC(C)=CC[C@@]12C	-4.76% [at 25.6 µM]	–
CCCCc1c(-c2ccc(OC)cc2)[nH]c2nccnc12	-2.01%	–
CC(C)S(=O)(=O)Nc1ccc(F)c(C(=O)c2c[nH]c3ncc(-c4cccnc4)cc23)c1F	13.3%	–
O=C(N[C@@H]1CCCc2c1cnn2-c1ccc(F)cc1F)c1ccccn1	6.25%	–
Cn1ncc(Cl)c1-c1cc(C(=O)N[C@H](CN)Cc2cccc(F)c2)sc1Cl	-0.428%	–
O=C(NCCCn1ccnc1)c1cc(-c2ccco2)on1	-6.78%	–
CC1(C)CC[C@]23CO[C@@]4(CCC5[C@@]6(C)CC[C@H](O[C@@H]7OC[C@H](O[C@@H]8O[C@H](CO)[C@@H](O)[C@H](O)[C@H]8O[C@@H]8OC[C@@H](O)[C@H](O)[C@H]8O)[C@H](O)[C@H]7O)[C@@](C)(CO)C6CC[C@@]5(C)[C@]4(C)CC2=O)[C@@H]3C1 (some centres undefined)	-0.913% [at 11.5 µM]	–
C=C1CC2OC(=O)C(COC)C2C(OC(=O)/C(C)=C\C)CC2(C)OC1=CC2=O (centres undefined)	18.4%	–
CN(C)C(=O)NC1(c2ccccc2)CCN(CCC[C@]2(c3ccc(Cl)c(Cl)c3)CCCN(C(=O)c3ccccc3)C2)CC1	1.68%	–
CCN(Cc1cc(Nc2nc(C)cn3c(-c4cn[nH]c4)cnc23)sn1)C(C)(C)CO	5.64%	–
O=S(=O)(NCc1ccccn1)c1ccc(Br)c2ccccc12	-0.394%	–
COc1cc(/C=C2\CC[C@H]3COC[C@@H](c4cc(F)c(F)c(F)c4)N3C2=O)ccc1-n1cnc(C)c1	15.4%	–
NC(N)=N/N=C/c1ccccc1Cl	-1.34%	–
CO[C@@H]1[C@H](O)CCC2(CO2)[C@H]1[C@@]1(C)O[C@@H]1CC=C(C)C (some centres undefined)	9.16%	–
O[C@@](Cc1ncc(CC2(C(F)(F)F)CC2)[nH]1)(c1ccc(-n2cccn2)cc1)C(F)(F)F	4.21%	–
COc1ccc(-c2ccc3c(N4CCOCC4C)nc(N4CCOCC4C)nc3n2)cc1CO (centres undefined)	17.6%	–
CCn1c(-c2nonc2N)nc2c(C#CCO)ncc(OCCCN)c21	-3.41%	–
C=C1C(=O)OC2C1CCC1(C)C(O)CC=C(C)C21 (centres undefined)	6.35%	–

SMILES	redox activity (% of DA3003)	Potency
COC(=O)c1cc2c(C(F)(F)F)cc(-c3ccccc3)cc2n1O	-0.468%	–
CCCc1cc(C)n(C)c(=O)c1CN(C)C(=O)c1cc(-c2ccc(N3CCN(C(C)C)CC3)nc2)cc2c1cnn2C(C)C	3.62%	–
Cc1ccc(F)cc1S(=O)(=O)N[C@@H]1CCN(Cc2ccc(OC(C)C)cc2)C1	1.36%	–
CC12CCC3C1C(c1c(cc(O)c(C(=O)c4ccccc4)c1O)O2)C3(C)C (centres undefined)	-8.7%	–
Cc1ccc(C)c(NS(=O)(=O)c2cc(C(=O)Nc3ccccc3-c3ccccc3)ccc2C)c1	-1.98%	–
COC(=O)C[C@H]1C(C)(C)[C@H](OC(=O)c2ccccc2)C2CC3=C4CC(=O)O[C@@H](c5ccoc5)[C@]4(C)CCC3[C@@]1(C)C2=O (some centres undefined)	-4% [at 25.6 µM]	–
C=C(C)C(=O)O[C@H]1C[C@@](C)(O)C2(O)CCC(C)(/C=C3/OC(=O)C(COC)=C31)O2 (some centres undefined)	-8.04%	–
Cn1c(=O)c(F)c(Nc2ccc(I)cc2F)c2c(=O)n(CC(O)CO)cnc21 (centres undefined)	14.6%	–
Cc1cccc(CC(=O)N2CCc3c2ccc(-c2cn(C)c4ncnc(N)c24)c3F)n1	-2.94%	–
CC(=O)N1CCN(CCOc2ccc(C3CCN(C4=Nn5c(nnc5C(F)(F)F)CC4)CC3)cc2)CC1	7.91%	–
O=C(Nc1nc2cc(C(F)(F)F)cc(NC3CC3)n2n1)c1cccnc1	-3.38%	–
Clc1ccc(Nc2nc3ccccc3c3nc(C4CCCCC4)[nH]c23)cc1Cl	-3.04%	–
COc1cc(C(C)=O)c(OC)c2c1OC(C)(C)C=C2	-3.1%	–
C1=Cc2ccccc2C(=C2CCN(CCCCc3nn[nH]n3)CC2)c2ccccc21	16.8%	–
Cc1ccc(-c2ncc[nH]2)cc1NC(=O)c1ccc(OCc2ccccn2)cc1	8.5%	–
CC(C)=CCCC1(C)C2CCC1(C)C(O)C2 (centres undefined)	-10.2%	–
Cn1nc(-c2ccc(C(F)(F)F)cc2)nc2c(=O)n(C)c(=O)nc1-2	–	150 nM (active)
NCC(CNc1nc(Nc2cccc(NC(=O)N3CCCC3)c2)ncc1I)C(=O)c1cccs1 (centres undefined)	4.54%	–
C[C@H]1CC[C@@]2(OC1)O[C@H]1CC3[C@@H]4CC[C@@H]5C[C@@H](O[C@@H]6O[C@H](CO)[C@@H](O[C@@H]7O[C@H](CO[C@@H]8OC[C@@H](O)[C@H](O)[C@H]8O)[C@@H](O[C@@H]8O[C@H](CO)[C@H](O)[C@H](O)[C@H]8O)[C@H](O)[C@H]7O)[C@H](O)[C@H]6O)CC[C@]5(C)C4CC[C@]3(C)[C@H]1[C@@H]2C (some centres undefined)	17.1% [at 11.5 µM]	–
